# Results with a measured potency or affinity are listed apart. A number with no mark means an inactive call. Active and inactive are the calls of the source.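 Rule for the calls: active = cytotoxic signal drop whose half-maximal concentration is at most twice the top valid dose; inconclusive = flat drop between 30% and 70%, or poor fit; inactive = the rest.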
# Assay: loss of A549 viability via ATP – cell-based, plate reader, dry powder, set 7, cytotoxicity control, dose response (AID 743318)
# Details: CellTiter-Glo ATP luminescence, 72 h; series mostly up to 26 µM; activity change, negative = cytotoxic: at the top concentration
SMILES,"activity change, negative = cytotoxic [%]",outcome
Cc1ccc(C(C)C)c(OCCn2c(=S)[nH]c3c(Cl)cccc32)c1,-13.5,–
Fc1ccccc1OCCn1c(=S)[nH]c2ccccc21,21.2,–
Cc1ccc(C(C)C)c(OCCn2c(=S)[nH]c3ccc(F)cc32)c1,-2.56,–
Cc1ccc(C(C)C)c(OCCn2c(=S)[nH]c3c(C)cccc32)c1,-0.991,–
Cc1ccc(C(C)C)c(OCCn2c(=S)[nH]c3cccc(C)c32)c1,-17.9,–
S=c1[nH]c2ccccc2n1CCOc1ccccc1Cl,6.89,–
CC(C)(C)c1ccc(OCCn2c(=S)[nH]c3ccccc32)cc1,18.4,–
Cc1cccc(OCCn2c(=S)[nH]c3ccccc32)c1C,20.7,–
CC(C)c1ccccc1OCCn1c(=S)[nH]c2ccccc21,-10.6,–
Cc1ccc(C(C)C)c(OCCn2c(=S)[nH]c3c(F)cccc32)c1,10.1,–
CCOc1ccc(OCCn2c(=S)[nH]c3ccccc32)cc1,1.48,–
Cc1ccc(OCCn2c(=S)[nH]c3ccccc32)c(C(C)C)c1,–,inactive
Fc1ccc2[nH]c(=S)n(CCOc3ccccc3)c2c1,2.92,–
Cc1ccc(OCCn2c(=S)[nH]c3ccccc32)c(C)c1,18.5,–
S=c1[nH]c2ccccc2n1CCOc1ccc(Cl)cc1,-23.8,–
COCc1nc2ccccc2n1CCOc1ccc(C(C)(C)C)cc1,16.1,–
Cc1ccc(C(C)C)c(OCCn2c(CO)nc3ccccc32)c1,22.9,–
Cc1cccc(OCCn2c(=S)[nH]c3c(F)cccc32)c1,–,inactive
Fc1ccc2c(c1)[nH]c(=S)n2CCOc1ccccc1,–,inactive
CSc1nc2ccccc2n1CCOc1cc(C)ccc1C(C)C,20.2,–
Cc1cccc2[nH]c(=S)n(CCOc3ccccc3)c12,8.58,–
Cc1ccc(C)c(OCCn2c(=S)[nH]c3ccccc32)c1,-10.8,–
Cc1cccc(OCCn2c(=S)[nH]c3cc(F)ccc32)c1,–,inactive
Cc1cccc(OCCn2c(=S)[nH]c3ccccc32)c1,10.7,–
c1ccc(OCCn2cnc3ccccc32)cc1,-11.2,–
